# In ChEMBL document CHEMBL4513216, “Probing the Open Global Health Chemical Diversity Library for Multistage-Active Starting Points for Next-Generation Antimalarials” (ACS Infect Dis, 2020):
# In all, about 68,000 compounds went through this assay and about 2,700 (4%) showed an effect of 50% or more. The sample as a whole holds a higher share of strong results than the screen did.
# Tested on: Plasmodium berghei
# Test: Screen against P. berghei liver stage (PbLuc), transformed with Luciferase, at 2uM
# Assay type: functional, HepG2
# Settings: tested at 2 uM
row,Compound,INHIBITION
1,CC(=O)N1CCn2c(nnc2C2CCCCN2Cc2ccccc2Cl)C1 (stereo not given),-46.48%
2,CC(C)C(=O)N1CCC2(CCCN(CCOc3ccccc3)C2)C1 (stereo not given),21.89%
3,COc1ncccc1C(=O)N(C)Cc1nc(-c2ccccn2)no1,16.37%
4,O=C1C[C@H]2[C@@H](CCN2C(=O)Cc2cccs2)N1Cc1ccncc1,17.77%
5,O=C(CN1CCCC1c1nc2cc(F)ccc2[nH]1)NCc1ccccn1 (stereo not given),57.75%
6,O=C(CCC(=O)N1CCC(c2noc3cc(F)ccc23)CC1)NC1CC1,11.87%
7,CCC(C(=O)NCC1=CCCN(C)C1)c1ccccc1 (stereo not given),-52.88%
8,CCc1nc(CN2CCOC(Cn3cncn3)C2)no1 (stereo not given),55.7%
9,c1ccc(-c2cccc(N3CCC(NCCc4cscn4)CC3)c2)cc1,-8.16%
10,Cc1c(CN2CC[C@@H](N3CCC(O)CC3)[C@H](O)C2)[nH]c2ccc(Cl)cc12,-31.36%
11,CC(=O)N1Cc2ccccc2C[C@H]1C(=O)N(C)Cc1ccccn1,58.12%
12,CC(=O)c1c(C)nn(S(=O)(=O)c2ccc(F)cc2)c1C,16.13%
13,COCCn1/c(=N\C(=O)CN(C)S(C)(=O)=O)sc2cc(Cl)ccc21,52.05%
14,CC(C)NC(=O)C1CN(C(=O)Nc2cccc(F)c2)CC12CCOCC2 (stereo not given),9.53%
15,Cc1ccc(C(CNCc2cccn2C)N2CCOCC2)s1 (stereo not given),-24.42%
16,Cc1nonc1C1CCCN1C(=O)c1cn2ccsc2n1 (stereo not given),-120.95%
17,CC(=O)N1CCC2(CC1)NC(=O)[C@H]1CN(Cc3cccnc3)C[C@H]12,56.76%
18,CNC(=O)CN1CCOCC12CCN(Cc1ccncc1)CC2,34.47%
19,CS(=O)(=O)CCC(=O)N(CCc1cccc(F)c1)C1CC1,29.22%
20,O=c1nc(SCc2cccnc2)c2c(n1CCO)CCCC2,13.46%
21,CC(C)[C@@H]1CN(C(=O)NCc2ccco2)C[C@H]1NS(=O)(=O)N(C)C,28.95%
22,CN(Cc1cccnc1)C[C@@H]1OC[C@H]2CN(C(=O)C3CC3)CC[C@H]21,20.21%
23,CCN(Cc1ncc(C(C)(C)C)o1)Cc1ccccc1C,-47.18%
24,Cc1cc(CN2CCN(C(=O)CCc3ccco3)CC2)on1,19.91%
25,CC(O)c1cnn(-c2ccccc2)c1 (stereo not given),23.06%
26,CN(Cc1ccc(N(C)C)cc1)C(=O)CS(=O)(=O)c1ccc(Cl)cc1,9.02%
27,COc1ncccc1-c1nc(-c2ccccn2)nn1C1CCS(=O)(=O)C1 (stereo not given),19.12%

row,Compound,INHIBITION
1,O=C(Cc1ccsc1)NC1CCc2c(ccc(=O)n2CC2CC2)C1 (stereo not given),6.85%
2,CC(C)n1nc2c(cc1=O)CN(c1ncnc3sccc13)CC2,-35.16%
3,CCn1c(N)nc2cc(C(=O)N(C)Cc3cc(C(C)(C)C)n[nH]3)cnc21,58.17%
4,COCCN1CCC2(CC1)CN(C(=O)Cc1cccnc1)CCO2,35.89%
5,Cn1c(=O)n(C)c2cc(C3SCC(=O)Nc4ccsc43)ccc21 (stereo not given),74.91%
6,CCc1[nH]ncc1C(=O)N1CCCC(n2nc(C)cc2C)C1 (stereo not given),12.75%
7,CCOCCN1CCN(Cc2nnc(C3CC3)o2)CC1CC (stereo not given),-0.55%
8,O=C(CN1C[C@@H]2CC[C@H]1CN(Cc1ccccn1)C2)Nc1ccccc1,-16.18%
9,FC(F)(F)c1ccnc(N2CCC(c3nccn3CC3CC3)CC2)n1,-0.62%
10,CNc1cccc(C2CCCN(C(=O)c3cnccn3)C2)n1 (stereo not given),36.98%
11,Cc1cnc(NCc2cnn(C)c2)nc1-c1cnn(C)c1,10.13%
12,Nc1cc2c(nn1)CCN(C(=O)CCCC1CCCCC1)C2,-33.92%
13,O=C(NCCO)c1coc(Cn2cnc3ccccc32)n1,5.82%
14,O=C([C@@H]1Cc2[nH]cnc2CN1C(=O)NC1CCCCC1)N1CCCC1,17.77%
15,CN(C)c1ncc(-c2cc(C(=O)NCCO)n(CC3CC3)c2)cn1,23.53%
16,CC(C)CCS(=O)(=O)N1CCCC(c2nncn2C(C)C)C1 (stereo not given),-108.93%
17,CNC(=O)COc1ccccc1CNCc1c(C)noc1C,57.75%
18,CN(Cc1ccccc1)C(=O)c1nc(S(C)(=O)=O)n2ccccc12,3.9%
19,O=C(Nc1ccccc1-c1ccccc1)N1C[C@@H]2CNC[C@]2(C(=O)O)C1,14.54%
20,O=S(=O)(NCC1CCN(c2cnccn2)CC1)c1ccc(F)c(Cl)c1,20.8%
21,Cc1cc2c(=O)n3c(nc2s1)CCN(C(=O)c1cnn(C)c1)CC3,-18.04%
22,O=C(NCc1ccon1)c1c(F)cc(Br)cc1F,1.04%
23,CC1CS(=O)(=O)CCN1CCCc1ccc(Cl)cc1 (stereo not given),-15.12%
24,CCOc1ncccc1CNCc1c(C(C)C)nn(C)c1N(C)C,74.35%
25,CC[C@@H]1N(Cc2ccc(F)cc2)CCC[C@]12CCC(=O)N2C,25.46%
26,OC1(CNc2cccc(F)c2)CCNCC1,-14.66%
27,O=C(O)c1cccc(C2CCCN(S(=O)(=O)C3CC3)C2)c1 (stereo not given),47.68%

row,Compound,INHIBITION
1,CCS(=O)(=O)N1CCc2c(nc(C3CCCN3)nc2NC)C1 (stereo not given),40.35%
2,O=C1[C@H]2CN(Cc3ccncc3)C[C@H]2CN1c1cncnc1,54.41%
3,Cn1cnc2c1CCN(Cc1cccc(C(=O)N3CCCCC3)c1)C2,5.91%
4,CCCN(CCO)C(=O)C1CCC(=O)N(CCc2ccc(Cl)cc2)C1 (stereo not given),-16.93%
5,COCC(=O)N1CCN(C(=O)c2cccs2)[C@@H](C(=O)OC)C1,-19.02%
6,CC(C)c1ccc(CS(=O)(=O)Cc2nc(N)nc(N(C)C)n2)cc1,64.9%
7,CNC(=O)C1CCC(NC(=O)c2cc(C3CC3)n(C(C)(C)C)n2)CC1 (stereo not given),37%
8,O=C(CCc1ncc(-c2ccc(F)cc2)o1)NCCN1CCOCC1,-45.79%
9,CCN(Cc1ccncc1)C(=O)c1cn(CCCc2ccccc2)nn1,30.42%
10,Cc1nnc([C@H]2C[C@H]3OCC[C@H]3N(S(=O)(=O)C3CC3)C2)o1,50.32%
11,Cc1cc(C(=O)N(CC(C)C)CC(O)c2ccc(F)cc2)[nH]n1 (stereo not given),51.96%
12,CN(C)C(=O)Cc1ccccc1NCc1nc(Cc2ccccc2)no1,-12.95%
13,Cc1cnc(N)c(C(=O)C2CCN(C(=O)c3ccccc3F)CC2)c1,21.37%
14,CSc1ccsc1C(=O)NC(C)c1ccc2c(c1)CCC(=O)N2 (stereo not given),0.48%
15,C[C@@H]1CN(C(=O)c2cnc(C3CC3)nc2)CC[C@@]1(O)C1CCOCC1,11.63%
16,CN1CCCC2(CC1)CCN(C(=O)CCc1ccccc1O)CC2,48.21%
17,CCN1CCN(c2ccc(CNC(=O)c3ccccc3F)cn2)CC1,20.41%
18,CC(C(=O)NC1CCN(C)CC1)n1nc(C(F)(F)F)c(Cl)c1C1CC1 (stereo not given),-4.77%
19,O=C(NCCc1nnc2n1CCCCC2)N1CCC2(CCCC2)CC1,55.36%
20,CCc1ccc(CN2CCC3(CCCN(C(=O)c4cnccn4)C3)C2)o1 (stereo not given),-26.14%
21,COCCN(C/C=C/c1ccccc1)Cc1ncc[nH]1,-14%
22,Cc1cnn(CC(C)NCc2ccccc2OCc2cccnc2)c1 (stereo not given),50.05%
23,COc1cc(C)cc(C(C(=O)O)N(C)Cc2ccon2)c1OC (stereo not given),76.6%
24,COc1ccc(-n2ncc(C(C)NC3CCSCC3)c2C)cc1 (stereo not given),-62.99%
25,O=c1[nH]nc2nc(N3CCOCC3)ccn12,-60.22%
26,CC(Cn1cccn1)NC(=O)NCc1cccnc1OC1CCCC1 (stereo not given),39.32%
27,CCc1nnc2n1CCN(C(=O)c1ccc3nc(C)c(C)nc3c1)C2,-72.78%

row,Compound,INHIBITION
1,COCC(=O)NCc1cccc(Br)c1,0.26%
2,c1ccc(C2CCCN2Cc2nnnn2C2CC2)cc1 (stereo not given),7.74%
3,COC(=O)CCn1ccc(=O)c2cc(F)ccc21,-17.26%
4,O=C(c1cccc(CO)n1)N1CCCC1c1nc2cc(F)ccc2[nH]1 (stereo not given),-20.6%
5,CCN1CCN(C(=O)NCc2cc[nH]n2)CC1,56.02%
6,CN(CCc1cn[nH]c1)C(=O)C(c1ccc(F)cc1)N(C)C (stereo not given),38.67%
7,CCN(CC)S(=O)(=O)NCC(O)c1c(Cl)cccc1Cl (stereo not given),51%
8,Cc1nccc(C2CN(C(=O)c3cncnc3)C2)n1,38.22%
9,Cc1occc1CNC(=O)C1(C)CCCN(C(=O)c2ccccc2)C1 (stereo not given),52.08%
10,O=C(O)c1ccc(S(=O)(=O)Nc2c(F)cccc2-n2cccn2)cc1,-21.15%
11,O=C(Cc1csc(-c2ccco2)n1)N1CCN(CCO)CC1,-27.91%
12,CCOC(=O)N1CCC(NC(C)Cc2cc(C)n[nH]2)CC1 (stereo not given),-0.88%
13,COc1ccc(-c2c(C)nn3c(=N)c(C#N)n[nH]c23)cc1OC,1.04%
14,Cc1nn(-c2ccccc2)cc1C(=O)N1CCCC(n2cccn2)C1 (stereo not given),11.1%
15,Nc1nc(NCCO)cc(N2CCc3c([nH]c4ccccc34)C2)n1,-14.75%
16,Cc1cc(NCCO)nc(-c2ccccc2O)n1,-4.81%
17,CCOC[C@@H]1CC[C@H]2[C@H](CCN2C(=O)c2ccncc2F)O1,50.61%
18,CCCc1noc(CNc2ccc(C(=O)N3CCCC3)cc2C)n1,-11.2%
19,Fc1cnc(N2C[C@H]3CCC[C@@]3(COc3ccccn3)C2)nc1,-27.16%
20,COCC(=O)N1CC(c2csc(NC(C)=O)n2)C1,50.74%
21,COC1CCN(C(=O)CCc2c(C)nc3ccnn3c2C)CC1,-3.38%
22,Cc1cc(C[S+]([O-])CC(=O)NCc2ccccc2)no1 (stereo not given),-15.28%
23,Cc1ccsc1C(=O)NC1CCN(c2cnn(C)c2)C1=O (stereo not given),20.14%
24,COC1(CNC(=O)c2ccc(Cl)c(Cl)c2)CCSC1 (stereo not given),-26.56%
